{"source": "PubChem BioAssay AID1851", "about": "(National Center for Advancing Translational Sciences (NCATS), 2009)", "note": "In all, about 16,000 compounds went through this assay and about 5,800 (36%) were called active. Roughly 23% stayed inconclusive and do not appear here. The list shows a part of the results. A number with no mark means an inactive call. The call rests on the fitted dose curve; in most records, active means well fitted curve in the direction sought with a large enough effect; inconclusive means small, poorly fitted or top-dose-only effect, or effect the other way; inactive means no such curve, though single readings can be large or run the other way. On the % scale 0 is the no-effect control and ±100 the full control effect.", "data": [{"molecular_target": "Cytochrome P450 2C19 (Homo sapiens) (UniProt P33261)", "sequence (P33261 whole entry, looked up)": "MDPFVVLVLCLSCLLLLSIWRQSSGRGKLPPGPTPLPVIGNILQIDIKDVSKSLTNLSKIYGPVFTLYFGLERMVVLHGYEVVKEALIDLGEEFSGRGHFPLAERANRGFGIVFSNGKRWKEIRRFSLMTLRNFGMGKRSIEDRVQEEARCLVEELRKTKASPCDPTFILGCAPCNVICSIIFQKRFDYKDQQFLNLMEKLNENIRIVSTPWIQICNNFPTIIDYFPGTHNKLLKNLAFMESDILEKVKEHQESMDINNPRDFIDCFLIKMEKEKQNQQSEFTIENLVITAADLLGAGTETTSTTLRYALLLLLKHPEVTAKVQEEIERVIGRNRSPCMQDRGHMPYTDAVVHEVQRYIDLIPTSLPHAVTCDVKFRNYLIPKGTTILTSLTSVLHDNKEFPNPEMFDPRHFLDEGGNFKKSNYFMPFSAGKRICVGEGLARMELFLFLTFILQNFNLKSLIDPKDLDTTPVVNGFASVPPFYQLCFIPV", "test": "Cytochrome panel assay with activity outcomes", "conditions": "recombinant CYP, pro-luciferin dealkylation, luminescence, p450-cyp2c19; series mostly up to 57.1 µM; activity, negative = inhibition: at the top concentration", "protocol": "The P450 gene superfamily is involved in the metabolism and clearance of xenobiotics. This assay used various human CYP P450 isozymes to measure the dealkylation of various pro-luciferin substrates to luciferin. The luciferin is then measured by luminescence after the addition of a luciferase detection reagent. Pro-luciferin substrate concentration in the assay was equal to its KM for its CYP P450 isozyme. Inhibitors and some substrates limit the production of luciferin, and decrease measured luminescence.\nNCGC Assay Protocol Summary:\n1, Reagent, 2 uL, Isozyme and Pro-Luciferin\n2, Library compounds, 23 nl, 40 uM to 0.24 nM dilution series\n3, Controls, 23 nl, Isozyme specific inhibitor\n4, Reagent, 2 uL, NADPH regeneration solution\n5, Incubation time, 60 min, Isozyme specific temperature\n6, Reagent, 4ul, Detection reagent\n7, Incubation time, 20 min, Isozyme specific temperature\n8, Detection, 1 sec, ViewLux luminescent read\nThe luciferase-based P450-GloTM Screening Systems were obtained from Promega (Madison, WI) for CYP 1A2 (V9770), CYP 2C9 (V9790), CYP2 C19 (V9880), CYP 2D6 (V9890), and CYP 3A4 Luciferin-PPXE (V9910) and were adapted for 1,536-well microplates and an automated protocol. The control compounds furafylline for 1A2 (F124), sulfaphenazole for CYP 2C9 (S0758), ketoconazole for CYP 2C19 (K1003), quinidine for 2D6 (Q3625), and ketoconazole for 3A4 (K1003) were purchased from Sigma Aldrich (St. Louis, MO). Recombinant P450 enzymes were obtained from baculovirus constructs expressed in insect cells (BD/Gentest).\nMedium-binding white solid Kalypsys plates used. Mixtures kept on ice. 1A2: 10 nM 1A2, 100 uM Luc-ME, 100 mM KPO4; 2C9: 10 nM 2C9, 100 uM Luc-H, 25 mM KPO4; 2C19: 5 nM 2C19, 10 uM Luc-H EGE, 50 mM KPO4; 2D6: 5 nM 2D6, 30 uM Luc-ME EGE, 100 mM KPO4; 3A4: 10 nM, 25 uM Luc-PPXE. All amounts are reflected in their final concentration, working concentration is 2x.\nNADPH regeneration solution: 1.3 mM NADP+, 3.3 mM glucose-6-phosphate, 3.3 mM MgCl2, 0.4 U/mL glucose-6-phosphate dehydrogenase for all isozymes, 200 mM KPO4 for 3A4. Mixture prepared at RT but kept on ice during automated run.\nRT incubation in auxilliary plate hotel for 1A2, 2D6, and 3A4; 37C for 2C9 and 2C19.\nKeywords: P450, CYP1A2, CYP2C19, CYP2C9, CYP2D6, CYP3A4, Luciferase, MLSMR, MLSCN, NIH Roadmap, qHTS, NCGC", "values": [{"smiles": "S=C1SCN(C2CCCCCCCCCCC2)CN1C1CCCCCCCCCCC1", "AC50": "3.98 µM (active)"}, {"smiles": "COC(=O)Cc1cc(=O)n2[nH]c(C)c(-c3ccccc3)c2n1", "activity, negative = inhibition": "-19%"}, {"smiles": "CO[C@H]1C=CO[C@]2(C)Oc3c(C)c(O)c4c(O)c(c5c(c4c3C2=O)NC2(CCN(CC(C)C)CC2)N=5)=NC(=O)C(C)=CC=C[C@@H](C)[C@@H](O)[C@@H](C)[C@@H](O)[C@@H](C)[C@@H](OC(C)=O)[C@@H]1C", "AC50": "inactive"}, {"smiles": "COc1cc2c(cc1OC)-c1cc3ccc(OC)c(OC)c3c[n+]1CC2", "activity, negative = inhibition": "6.43% [at 25.6 µM]"}, {"smiles": "CCC(C(=O)N1CCOCC1)n1c(C(=O)OC)cc2occc21", "note": "(stereo not given)", "AC50": "5.01 µM (active)"}, {"smiles": "O=C(CN1C(=O)c2cccc3cccc(c23)C1=O)N1CCCCCC1", "activity, negative = inhibition": "16.7%"}, {"smiles": "C/C(CCN1CCc2nc(-c3ccccc3)c(-c3ccccc3)cc2C1)=N\\O[C@@H](C)CN1CCCCc2nc(C)c(C)cc21", "activity, negative = inhibition": "-15.5% [at 11.4 µM]"}, {"smiles": "COc1cccc(C(=O)N(Cc2ccccc2)Cc2cc3cc4c(cc3[nH]c2=O)OCCO4)c1", "AC50": "15.8 µM (active)"}, {"smiles": "O=C1[C@H]2[C@H]3[C@H](O)[C@H](O)C/C(=N/OC[C@@H](O)COCc4ccco4)[C@H]3CC[C@@H]2C(=O)N1C[C@@H]1CCCO1", "activity, negative = inhibition": "-12.6% [at 11.4 µM]"}, {"smiles": "COc1ncc2nc(-c3cccs3)c(=O)n(-c3ccccc3)c2n1", "activity, negative = inhibition": "-18.4%"}, {"smiles": "COc1ccc(NC(=O)N2CC[C@@]3(CCCN(C(=O)c4cccc(F)c4)C3)C2)cc1", "activity, negative = inhibition": "14.1%"}, {"smiles": "CCn1c(=O)[nH]c2ccccc21", "activity, negative = inhibition": "-16.8%"}, {"smiles": "COC(=O)c1ccccc1NS(=O)(=O)c1ccc2c3c(cccc13)C(=O)N2", "AC50": "0.794 µM (active)"}, {"smiles": "CSc1nc2n(n1)C(c1cccc(F)c1)C(C(=O)Nc1ccc(C)cc1C)=C(C)N2", "note": "(stereo not given)", "activity, negative = inhibition": "21.6%"}, {"smiles": "Cc1ccc(S(=O)(=O)N[C@H]2COC(=O)C/C=C\\[C@@H](C)[C@H](NS(=O)(=O)c3ccc(C)cc3)COC(=O)C/C=C\\[C@H]2C)cc1", "activity, negative = inhibition": "30.4% [at 11.4 µM]"}, {"smiles": "Oc1cc(O)cc(/C=C\\c2ccc(O)c(O)c2)c1", "activity, negative = inhibition": "-27.7%"}, {"smiles": "N#Cc1c[nH]n2c(=O)c3c(nc12)CCCC3", "activity, negative = inhibition": "-4.58%"}, {"smiles": "Clc1ccc(Cl)c(Nc2ccnc(SCc3ccccc3)n2)c1", "AC50": "5.01 µM (active)"}, {"smiles": "Cc1nn(Cc2c(Cl)cccc2Cl)c(C)c1NC(=O)c1cnn2c(C(F)F)cc(-c3ccccc3)nc12", "AC50": "7.08 µM (active)"}, {"smiles": "O=C1C=C(NCCc2cc(Br)c(O)c(Br)c2)C(=O)c2ncccc21", "AC50": "0.501 µM (active)"}, {"smiles": "Cc1cc(C)c(Cn2cnc(-c3ccc([N+](=O)[O-])cc3)c2)c(C)c1", "AC50": "3.16 µM (active)"}, {"smiles": "CC1(C)Cc2c(sc3c2C(=O)N(c2ccccc2)C2=NCCN23)CS1", "activity, negative = inhibition": "-11.2%"}, {"smiles": "Cc1ccc(C(=O)N2CCN(c3cc(=O)[nH]nc3-c3ccccc3)CC2)cc1", "AC50": "20 µM (active)"}, {"smiles": "Cc1ccc(NC(=O)NNC(=O)Cn2nc(-c3ccccc3)c(-c3ccccc3)c(C#N)c2=O)cc1", "AC50": "17.8 µM (active)"}, {"smiles": "Cc1ccc(C(=O)/C=C/c2c[nH]c3ccccc23)cc1", "AC50": "3.55 µM (active)"}, {"smiles": "Cc1ccccc1-c1nccc(NCc2cccnc2)n1", "AC50": "5.01 µM (active)"}, {"smiles": "Cc1ccc(N2C(=O)CC(c3ccsc3)C3=C2CC(C)(C)CC3=O)cc1", "note": "(stereo not given)", "AC50": "2.51 µM (active)"}, {"smiles": "O=C(Nc1ccccc1C(=O)O)c1ccc2ccccc2n1", "activity, negative = inhibition": "-22.5%"}, {"smiles": "Cc1ccc(C(=O)NC(=S)Nc2cc(-c3nc4ccccc4s3)ccc2C)cc1", "activity, negative = inhibition": "-17%"}, {"smiles": "NS(=O)(=O)c1ccc(N=Nc2nc3[nH]c(=O)[nH]c(=O)c3[nH]2)cc1", "activity, negative = inhibition": "-0.933% [at 11.4 µM]"}]}]}
